KCNQ2 block: rat KCNQ2 potassium channel inhibitors, primary screen, cell-based, CHO-K1, FluxOR thallium flux, B-score | B-score at 10 µM | actives 1.1% (n = 310,000) | AID 2156, 2009 | 20 min; active compounds read low;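 active means fluorescence ratio B-score at most minus 3 library SDs, with starting brightness B-score within 2 library SDs, cut at about -5.5 in these data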
KCNQ2 pot: potentiators of rat KCNQ2 potassium channel; Potassium voltage-gated channel subfamily KQT member 2 (Rattus norvegicus), O88943; AID 2239, 2010; B-score at 10 µM; actives 0.54% (n = 310,000); CHO-K1 KCNQ2, FluxOR thallium flux fluorescence; active compounds read high;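 active means fluorescence ratio B-score at least 3 SD of library B-scores, with initial fluorescence B-score within 3 of them, cut at about 5.3 in these data; same plate scores as AID 2156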;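 further: B-score of peak minus minimum over baseline fluorescence ratio after K+ and Tl+ stimulus; positive B-score means potentiation of KCNQ2 with more thallium influx and brighter signal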
Kir21 confirm: mouse Kir2.1 channel blockers, retest, confirmation, cell-based, FluxOR thallium flux, duplicate; shares compounds with KCNQ2 pot; Kir2.1-expressing cells, FluxOR thallium flux fluorescence; active compounds read low; Tl flux remaining, % of negative control (active compounds read low), % at 10 µM; actives 41% (n = 2,300); AID 2032, 2009;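 active means Primary-screen hit whose thallium flux fell at least 3 control SD below untreated wells in both duplicates, with normal baseline fluorescence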;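 further: 0% = blank wells without stimulus and 100% = stimulated no-compound controls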
HEK293 ctr: counter-screen for Kir2.1 inhibitors: effect in parental HEK293 cells; actives 19% (n = 2,300); FluxOR thallium flux fluorescence; 0% = unstimulated blank wells; shares compounds with KCNQ2 pot; FluxOR signal as % of negative control (100 = no effect), % at 10 µM;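 active means dye signal at least 3 control SD above or below untreated wells in both duplicates, raw fluorescence within 3, either direction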;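 further: percent is based on the flux ratio of peak minus minimum fluorescence over baseline F0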
CHO-K1 ctr: nonspecific thallium flux increase in parental CHO-K1, confirmation, counter-screen for KCNQ2 potentiator project, cell-based, FluxOR thallium flux, duplicate; shares compounds with KCNQ2 pot; parental CHO-K1 cells, FluxOR thallium flux fluorescence; zero = vehicle mean+3SD, 100% = vehicle-minus-blank window; activity increase over 3SD of controls, % at 10 µM; actives 43% (n = 1,200);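 active means signal rise of at least 3 SD above the untreated control mean, in both duplicate wells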;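 further: counter screen of KCNQ2 potentiator hits so any rise reflects channel-independent effects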
KCNQ1 sel pot: human KCNQ1 channel potentiation off-target, confirmation, selectivity assay for KCNQ2 potentiator project, cell-based, CHO, FluxOR thallium flux. shares compounds with KCNQ2 pot. CHO KCNQ1 stable, FluxOR thallium flux fluorescence; beyond 3SD, as % of vehicle-control signal. activation over 3SD threshold, % at 10 µM. actives 28% (n = 1,200). AID 2283, 2010;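 active means fluorescence ratio rise of at least 3 SD of vehicle wells above their mean, in both replicate wells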;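 further: 0% = vehicle mean plus 3 SD and 100% = vehicle minus unstimulated blank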
KCNQ2 pot conf: rat KCNQ2 channel potentiators, confirmation, cell-based, CHO, FluxOR thallium flux, duplicate. CHO-KCNQ2 cells, FluxOR thallium flux fluorescence. actives 68% (n = 1,200). potentiation, less the hit threshold, % at 10 µM. AID 2287, 2010. shares compounds with KCNQ2 pot;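 active means fluorescence ratio rising 3 SD or more over the vehicle control mean in both replicates, plus primary screen hit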;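 further: peak minus minimum thallium fluorescence divided by baseline after K/Tl stimulus; 0% = vehicle mean plus 3 SD and 100% = vehicle minus unstimulated blank difference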
Kir2-1 sel: mouse Kir2.1 channel activation off-target, confirmation, selectivity assay for KCNQ2 potentiator project, cell-based, HEK293, FluxOR thallium flux. shares compounds with KCNQ2 pot. HEK293 Kir2.1, FluxOR thallium flux fluorescence. activity over 3SD threshold, % at 10 µM. actives 2% (n = 1,200). AID 2345, 2010;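 active means fluorescence ratio rise of at least 3 SD above the vehicle-control mean, seen in both replicates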;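 further: 0% = vehicle mean plus 3 SD and 100% = vehicle minus no-stimulus blank window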
KCNQ2 W236L MoA: potentiators of retigabine-insensitive KCNQ2 W236L, mechanism study for KCNQ2 potentiator project, cell-based, rat KCNQ2 W236L, CHO, automated patch clamp; actives 10% (n = 940); current increase over 3SD of negative controls (%), active compounds read high, % at 25 µM; shares compounds with KCNQ2 pot; AID 2558, 2010; automated patch clamp current;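 active means current increase at least 3 SD of the untreated controls above them in both duplicate recordings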
Target sequence (O88943 whole entry W236L, looked up): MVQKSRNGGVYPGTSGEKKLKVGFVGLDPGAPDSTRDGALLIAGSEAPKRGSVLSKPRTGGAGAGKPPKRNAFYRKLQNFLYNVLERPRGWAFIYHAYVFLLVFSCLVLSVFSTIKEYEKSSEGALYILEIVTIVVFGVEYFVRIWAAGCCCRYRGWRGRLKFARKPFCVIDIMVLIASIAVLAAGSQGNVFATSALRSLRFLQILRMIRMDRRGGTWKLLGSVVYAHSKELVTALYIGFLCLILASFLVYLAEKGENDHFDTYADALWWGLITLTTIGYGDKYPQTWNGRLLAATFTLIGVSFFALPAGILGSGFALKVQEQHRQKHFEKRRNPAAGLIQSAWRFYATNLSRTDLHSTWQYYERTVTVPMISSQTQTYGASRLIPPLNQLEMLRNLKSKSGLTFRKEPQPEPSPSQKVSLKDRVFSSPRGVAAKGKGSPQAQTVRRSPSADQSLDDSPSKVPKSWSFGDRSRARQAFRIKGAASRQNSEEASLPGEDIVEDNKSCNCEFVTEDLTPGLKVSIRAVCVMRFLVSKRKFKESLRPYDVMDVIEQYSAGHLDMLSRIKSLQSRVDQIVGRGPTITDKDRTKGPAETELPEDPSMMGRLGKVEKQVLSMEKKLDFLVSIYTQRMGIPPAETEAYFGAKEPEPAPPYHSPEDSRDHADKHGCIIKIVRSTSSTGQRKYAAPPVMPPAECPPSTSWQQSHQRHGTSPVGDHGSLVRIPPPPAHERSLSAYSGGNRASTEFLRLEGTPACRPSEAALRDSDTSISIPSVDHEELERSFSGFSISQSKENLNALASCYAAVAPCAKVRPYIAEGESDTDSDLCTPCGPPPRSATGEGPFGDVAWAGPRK
Numbers without * were called inactive; i = inactive; . = no result shown. Rows were chosen to be rich in hits. Some 1.6% of all compounds tested hit in one or more screens of this group.

SMILES	KCNQ2 block	KCNQ2 pot	Kir21 confirm	HEK293 ctr	others
C=CCSc1nnc(NC(=O)c2cn(CC)c3nc(C)ccc3c2=O)s1	i	0.72	.	.
CCn1c(SCC(O)c2ccccc2)nnc1-c1ccccc1 (stereo not given)	i	0.68	.	.
Cc1ccc(-c2csc(NC(=S)NC(=O)c3cccs3)n2)cc1	i	3.81	.	.
Cc1ccc(-c2nc(CSCC(=O)N3CCN(c4ccccn4)CC3)c(C)o2)cc1	i	.	.	.
Cc1cc(N=Cc2cc(Br)ccc2O)no1	i	9.12*	i	i	CHO-K1 ctr=-17.5;KCNQ1 sel pot=-7.0;KCNQ2 pot conf=0.8*;Kir2-1 sel=-21.7;KCNQ2 W236L MoA=i
CCOCC(=O)Nc1cc(Cl)c(OC)cc1OC	i	.	.	.
CCCn1c(=O)c(C(=O)NNS(=O)(=O)c2ccc(Cl)cc2)c(O)c2ccccc21	i	.	.	.
O=C(COc1ccc(Br)cc1)N(Cc1ccccc1)c1ccccn1	i	.	.	.
CCc1nc(N2CCCCC2)c2oc3ccccc3c2n1	i	.	.	.
O=C(N1CCOCC1)C1(c2ccc(Cl)cc2)CCCC1	i	.	.	.
COc1ccc(C2(CNC(=O)c3ccccc3)CCCC2)cc1OC	i	.	.	.
CC1Cc2ccccc2N1C(=O)C1CC(=O)N(c2ccccc2)C1 (stereo not given)	i	0.76	.	.
Cc1ccc(NC(=O)C2CC2c2ccccc2)c([N+](=O)[O-])c1 (stereo not given)	i	10.9*	i	i	CHO-K1 ctr=-15.0;KCNQ1 sel pot=-9.5;KCNQ2 pot conf=7.1*;Kir2-1 sel=-37.6;KCNQ2 W236L MoA=40.5%*
O=C(NC(=S)Nc1ccccc1)c1cc(-c2ccccc2)nc2ccccc12	i	16.9*	i	131.0%*	CHO-K1 ctr=-13.1;KCNQ1 sel pot=-20.7;KCNQ2 pot conf=1.7*;Kir2-1 sel=-33.8;KCNQ2 W236L MoA=i
COc1ccc(CC(=O)Nc2ccc(N3CCCC3)c(C)c2)cc1	i	6.81*	34.0%*	i	CHO-K1 ctr=9.8*;KCNQ1 sel pot=57.3*;KCNQ2 pot conf=21.7*;Kir2-1 sel=-99.2;KCNQ2 W236L MoA=i
N#Cc1ccsc1NC(=O)COC(=O)c1cc2ccccc2cc1O	i	1.22	.	.
CC(C)OC(=O)Nc1ccc2c(c1)N(C(=O)CCN1CCOCC1)c1ccccc1CC2	i	.	.	.
Cc1ccc(C(=O)N2CCN(c3ccccc3)CC2)cc1S(=O)(=O)N1CCCC1	i	1.72	i	i
CSc1sc(-c2n[nH]c(=S)n2C)c2c1C=CCC2	i	0.56	.	.
Cc1cccc(N(Cc2ccccc2)C(=O)c2cccc(S(=O)(=O)N3CC(C)OC(C)C3)c2)c1 (stereo not given)	i	.	.	.
CCn1c(=O)c(C(=O)NCc2ccccn2)c(O)c2ccccc21	i	18.1*	i	i	CHO-K1 ctr=-19.5;KCNQ1 sel pot=-23.5;KCNQ2 pot conf=35.4*;Kir2-1 sel=-52.9;KCNQ2 W236L MoA=i
O=C(CCS(=O)(=O)c1cccc2nonc12)NC1CCCCCC1	i	11.2*	i	i	CHO-K1 ctr=33.3*;KCNQ1 sel pot=-13.4;KCNQ2 pot conf=36.2*;Kir2-1 sel=-40.2;KCNQ2 W236L MoA=i
CCNC(=O)COc1ccc(/C=N/NC(=O)c2cccnc2)cc1OC	i	0.09	.	.
Cc1ccc(S(=O)(=O)CCC(=O)Oc2ccc(-c3nnco3)cc2)cc1	i	.	.	.
COc1cc(C)c(C(=O)Oc2cc(C)c(C(=O)O)c(O)c2)c(O)c1	i	7.01*	i	i	CHO-K1 ctr=45.2*;KCNQ1 sel pot=-11.4;KCNQ2 pot conf=13.9*;Kir2-1 sel=-22.3;KCNQ2 W236L MoA=21.3%*
SMILES	KCNQ2 block	KCNQ2 pot	Kir21 confirm	HEK293 ctr	others
O=C(NCCN1CCOCC1)c1ccccc1N1C(=O)[C@@H]2Cc3c([nH]c4ccccc34)C(c3ccccc3)N2C1=O (stereo not given in full)	i	.	.	.
S=C(NCc1ccc2c(c1)OCO2)NC1CCN(Cc2ccccc2)CC1	i	1.03	39.5%*	125.5%*
CCOC(=O)N1CCC(NC(=O)c2ccccc2C(=O)O)CC1	i	0.54	.	.
CCNc1ccc(C2(O)C(=O)c3ccccc3C2=O)cc1	i	.	.	.
CC(C)c1ccc(NC(=O)C2CC2c2ccccc2)cc1 (stereo not given)	i	17.4*	i	i	CHO-K1 ctr=19.6*;KCNQ1 sel pot=-8.7;KCNQ2 pot conf=28.1*;Kir2-1 sel=-23.9;KCNQ2 W236L MoA=i
COc1ccc(-c2csc(NC(=S)NC(=O)c3ccco3)n2)cc1Br	i	5.68*	i	i	CHO-K1 ctr=29.7*;KCNQ1 sel pot=22.1*;KCNQ2 pot conf=-10.1;Kir2-1 sel=-31.3
S=c1[nH]cnc2scc(-c3ccc(Br)cc3)c12	i	5.61*	i	194.0%*	CHO-K1 ctr=-3.2;KCNQ1 sel pot=-17.2;KCNQ2 pot conf=-4.6;Kir2-1 sel=-20.3;KCNQ2 W236L MoA=i
Oc1c(Br)cc(Br)cc1C=Nc1cccc2ncccc12	i	13.8*	i	i	CHO-K1 ctr=-16.6;KCNQ1 sel pot=-17.7;KCNQ2 pot conf=-10.1;Kir2-1 sel=-22.9;KCNQ2 W236L MoA=i
CCCc1nc2ccccc2c(C(=O)OCC(=O)NCc2ccc3c(c2)OCO3)c1CC	i	.	.	.
O=C(CSc1nnnn1-c1cccc2c1CCCC2)N1CCCCC1	i	6.15*	70.5%*	i	CHO-K1 ctr=69.0*;KCNQ1 sel pot=-20.0;KCNQ2 pot conf=-7.2;Kir2-1 sel=-66.0
S=c1[nH]nc(COc2ccccc2)n1/N=C/c1ccc(Cl)c(Cl)c1	i	.	.	.
C=CCn1c(Oc2ccc(C=O)cc2OCC)nc2c1c(=O)n(C)c(=O)n2C	i	2.36	.	.
Cc1ccc(/C=C/C(=O)N2CC(C)CC(C)C2)o1 (stereo not given)	i	6.21*	i	i	CHO-K1 ctr=-6.9;KCNQ1 sel pot=-7.0;KCNQ2 pot conf=-1.0;Kir2-1 sel=-38.0;KCNQ2 W236L MoA=i
CC(C)Oc1ccc(C(CCNCc2ccc(O)cc2)c2ccccc2)cc1 (stereo not given)	i	.	.	.
O=C(c1ccccc1)c1ccc(OCC(O)CNCc2cccc(Cl)c2)cc1 (stereo not given)	i	.	47.5%*	i
COc1ccc(Oc2c(-c3ccc(O)cc3O)n[nH]c2C)cc1	i	.	61.0%*	i
Cc1ccc(CNC(=O)c2ccc3c(=O)[nH]c4c(C(=O)NCC5CCCO5)sc(=S)n4c3c2)cc1 (stereo not given)	i	.	.	.
Fc1ccc(/C=N/N2CCN(Cc3ccccc3)CC2)cc1	i	0.13	.	.
CC(C)(C)OC(=O)N1CCC[C@H]1c1nnc(SCc2c(F)cccc2Cl)o1	i	.	.	.
COC(=O)C1C(O)=C(C=NCc2ccccc2)C(=O)CC1(C)C (stereo not given)	i	.	.	.
Cc1ccccc1NC(=O)Cn1nnc(S(=O)(=O)c2ccc(C(C)(C)C)cc2)c1N	i	.	.	.
COc1ccc2nc(NCc3ccccc3)[nH]c2c1	i	0.44	.	.
CCN1C(=O)C(=O)N(Cc2ccc(OC)c(F)c2)C1=O	i	0.1	.	.

Screens as filed in PubChem.
